# Screening results as filed in PubChem BioAssay.
# Compounds with a hit are over-represented: about 10% of the library has one in this group of screens.
# G9a inh: inhibitors of human histone lysine methyltransferase G9a; G9a H3K9 monomethylation, AlphaScreen, 2 h; hit rate 8.8% among 350,000; Potency, µM (highest dose often 102 µM), actives largely listed as inhibitors; note: nearly all actives have a fitted effect of over 75% in size
#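 Methyltransferase reactions run at room temperature for 2 h (20 nM enzyme, 500 nM biotin-H3K9 peptide, 20 uM SAM) after a 15 min compound preincubation; product detected by AlphaScreen beads and anti-H3K9me1 antibody.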
# HP1b binding inh: blocks HP1-beta chromodomain binding to methylated histone tails. Potency, µM (titrated, usually from 114 µM), usual class: inhibitors. hit rate 0.56% among 390,000. P83916. AlphaScreen HP1-beta / biotin-H3K9me3 peptide binding; note: nearly all actives have a fitted effect of over 70% in size
#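 AlphaScreen: HP1-beta (50 nM) preformed 30 min with biotin-H3(1-18)K9me3 peptide (50 nM) in PBS pH 7.4, 0.01% Tween-20. Compound added for 30 min at RT, then streptavidin donor/nickel chelate acceptor beads (10 ug/mL) for 30 min.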
# CtBP-E1A inh: blocks the CtBP interaction with E1A | hit rate 0.49% among 340,000 | AlphaScreen GST-E1A/His-CtBP binding, 1536-well; active compounds read low | activity change, % (no concentration beside the values); in the data active = activity change below about -65%; inconclusive = mostly about -30% to -63%
#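 AlphaScreen with 125 nM GST-E1A and 125 nM His-CtBP (5X stocks) in Tris pH 8.0, 300 mM NaCl, BSA, Tween 20, TCEP. Compounds preincubated 2 h at 37 deg C, then glutathione donor/nickel acceptor beads added for 1 h at 37 deg C in dark.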
# BAZ2B inh: BAZ2B (human) inhibition; AID 504333; Potency, µM (doses to about 114 µM), usual class: inhibitors; hit rate 4.4% among 360,000; Q9UIF8; AlphaScreen BAZ2B-H3K14Ac peptide displacement; note: nearly all actives have a fitted effect of over 60% in size
#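 Multi-concentration screen (max 110 uM) measuring displacement of acetylated histone H3 peptide from BAZ2B by AlphaScreen, using 50 nM protein, 50 nM peptide and 10 ug/mL streptavidin donor plus Ni-chelate acceptor beads.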
# JMJD2A Tudor: blocks the human JMJD2A Tudor domain | O75164 | AlphaScreen JMJD2A-Tudor / H3K4me3 peptide binding | Potency, µM (titrated, usually from 114 µM), hits mostly inhibitors | hit rate 4.4% among 390,000 | AID 504339; note: nearly all actives have a fitted effect of over 50% in size
# Six1-Eya2 inh: blocks human Six1 binding to Eya2 | activity change, % (test concentration not listed) | AID 651725 | AlphaScreen GST-Six1/His-Eya2 binding, biochemical; active compounds read low | Q15475+O00167 | hit rate 0.56% among 360,000; in the data active = activity change below about -65%; inconclusive = mostly about -30% to -63%
#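 Six1/Eya2 binding was read as AlphaScreen signal after compounds were pinned into GST-Six1 plus His-tagged Eya2 (5X stock 250/500 nM) in pH 8.0 Tris/NaCl/TCEP buffer, beads added, then incubated 1 h, 37 C, dark.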
# A number is an active result; i = inactive; ? = inconclusive; nt = no result given; ! = not active in a repeat; [ ] = dose if it differs, or a comment. Unless noted, calls come from the whole dose curve; as a rule, active = well fitted inhibition curve with a large enough effect; inconclusive = small, poorly fitted or top-dose-only effect; inactive = no such curve, though single readings can be large or run the other way.
SMILES,G9a inh,HP1b binding inh,CtBP-E1A inh,BAZ2B inh,JMJD2A Tudor,Six1-Eya2 inh
Cc1ccc(C)c(/C(O)=C2\C(=O)C(=O)N(CCCn3ccnc3)C2c2cccnc2)c1 (centres undefined),?,i,i,79.4µM,56.2µM,i
N#Cc1ccc(-c2ccco2)nc1SCc1ccccc1,28µM,i,i,i,i,i
N#C/C(N=Nc1ccccc1O)=N\Nc1ccccc1O,?,16µM,-82,11µM,22µM,-70
C=CCn1c(SCC(=O)N(C)C2CCS(=O)(=O)C2)nnc1-c1ccccc1 (centres undefined),56µM,i,i,i,i,i
C#CCOCCOCCOCCNc1nc(N2CCN(C(=O)[C@H](Cc3ccc(O)cc3)n3cc([C@@H](N)C(C)CC)nn3)CC2)nc(N2CCN(C(=O)[C@H](Cc3cc4ccccc4[nH]3)n3cc([C@@H](N)CC(C)C)nn3)CC2)n1 (some centres undefined),?,?,i,35µM,45µM,i
O=C(CCn1c(=O)oc2ccccc21)Nc1ccccc1,35µM,i,i,i,i,i
Cc1noc(C)c1NC(=O)Nc1cccc2c1O[C@H](CN(C)S(=O)(=O)c1cccs1)[C@@H](C)CN([C@H](C)CO)C2=O,nt,i,i,nt,i,i
COCCCN1CN=C(Nc2nc3ccccc3o2)NC1,?,i,i,i,13µM,i
CN(Cc1ccccc1)C(=S)Nc1cccnc1,i,i,i,i,56µM,i
Cc1oc(C)c2c(=O)cc(-c3ccc4c(c3)OCO4)cc(OC(=O)c3cccc(Br)c3)c12,?,i,nt,i,i,nt
O=C1C=C(N2CCCCC2)c2ccccc2C1=O,nt,?,i,nt,i,i
Cc1cc2nc(-c3ccc(NC(=O)c4ccc(OCC(C)C)cc4)cc3)oc2cc1C,i,i,nt,i,i,nt
CN(CC(=O)OCC(=O)NCC(F)(F)F)S(=O)(=O)c1ccc(Cl)cc1,i,i,i,i,i,i
COc1cccc(CNC(=O)c2cc3c(C)nc4ccccc4c3o2)c1,?,i,-66,i,i,?
COc1ccc(Oc2ncc3ncc(=O)n(-c4ccc(OC)cc4)c3n2)cc1,i[0.501 µM],nt,nt,nt,nt,nt
CCOc1ccc(-n2c(=O)c3c(C)c(C)sc3n(Cc3c(F)cccc3Cl)c2=O)cc1,i,i,nt,i,i,nt
O=C(CCNS(=O)(=O)c1ccc(Br)cc1)NNC(=O)C1COc2ccccc2O1 (centres undefined),nt,i,i,nt,i,i
COc1ccc2nc(C)cc(NCCN3CCOCC3)c2c1,45µM,i,i,i,i,i
O=C(O)C(=O)/C(=C\c1ccc(Cl)cc1)c1ccc2ccccc2n1,i,i,i,?,22µM,i
COc1cccc(-n2c(CN3CCN(c4ccccc4)CC3)nc3ccc([N+](=O)[O-])cc3c2=O)c1,20µM,i,i,?,?,i
Cc1cc(N)n(-c2ccc(C)c(C)c2)n1,?,i,i,i,i,i
O=C(NCCc1ccccc1)C1CCN(c2ncnc3c2nc2n3CCCCC2)CC1,i,i,nt,i,i,nt
Cc1cccc(NC(=S)NC(C)C(c2cccs2)N2CCN(C)CC2)c1C (centres undefined),i,i,i,i,i,i
COc1cc2c(cc1OC)CN(Cc1nc3ccsc3c(=O)[nH]1)CC2,?,i,i,40µM,?,i
CCOC(=O)N1CCN(C(=O)/C(=C/c2ccc(OC)c(OC)c2)NC(=O)c2ccccc2)CC1,i[0.501 µM],i,i,i,i,i
SMILES,G9a inh,HP1b binding inh,CtBP-E1A inh,BAZ2B inh,JMJD2A Tudor,Six1-Eya2 inh
Cc1ccc(N2NC(=O)/C(=C/c3ccc(-c4ccc(Cl)c(C(=O)O)c4)o3)C2=O)cc1C,?,i,i,?,i,i
CC(=O)OC1CC2(C)C(CCC2(O)C(C)=O)C2CCC3C(Cl)C(=O)CCC3(C)C12 (centres undefined),nt,i,i,nt,i,i
N#Cc1ccc(CN2CC[C@@]3(CCCN(C(=O)c4cccc(F)c4)C3)C2)cc1,i[12.7 µM],nt,nt,nt,nt,nt
Cc1ccc(C(C)C)c(OCCn2ccnc2C)c1,10µM,?,i,50µM,1.3µM,i
COc1ccc(NC(=O)c2oc3c(c2C)-c2nn(Cc4ccccc4Cl)cc2CC3)cc1OC,i,i,nt,i,i,nt
C=CCC(NC(=O)N(C)C)(C(C)=O)C(=O)OC (centres undefined),nt,nt,i,nt,nt,i
CN1CCN(CC(=O)O)CC1,35µM,i,i,?,?,i
C[C@@H]1CN([C@H](C)CO)C(=O)CCCn2cc(nn2)CO[C@H]1CN(C)C(=O)C1CCCCC1,nt,nt,i,nt,nt,i
CCc1ccccc1OCc1nc2ccc(S(=O)(=O)N3CCOCC3)cc2[nH]1,?,i,i,i,i,i
COc1ccc(N2CCN(CCCn3c(=S)[nH]c4ccccc4c3=O)CC2)cc1,i,i,nt,28.2µM,?,i
COc1cc([C@@H]2C[C@H]3CN(c4ccccc4)C(=O)[C@]34CCCN24)cc(OC)c1OC,nt,i,nt,i,i,i
CC(=O)c1ccc(NC(=O)c2sc3nc(N4CCOCC4)c4c(c3c2N)CCCC4)cc1,25µM,i,nt,i,i,i
COc1cc(/C=C2\COC/C(=C\c3ccc(O)c(OC)c3)C2=O)ccc1O,32µM,?,i,?,?,i
CCn1c2ccccc2c2cc(NC(=O)CSc3nnc(C4CC4)n3Cc3ccco3)ccc21,10µM,i,i,i,i,i
Cc1ccc(S(=O)(=O)NC2=C(N3CCN(c4ccccc4F)CC3)C(=O)c3ccccc3C2=O)cc1,i[0.501 µM],14µM!,i,10µM,8.9µM,i
CCc1ccc(CN2CCc3nc(Nc4ccc5c(c4)OCCO5)ncc3C2)cc1,i[12.7 µM],?,nt,14µM,28µM,nt
O=S(=O)(c1ccc(F)cc1)N1CN(Cc2ccco2)c2nc3ccccc3nc21,11.2µM,i,i,?,?,i
CCCCOC(=O)c1sc2nc(N3CCOCC3)c3c(c2c1N)CC(C)(C)OC3,i[12.7 µM],i,i,i,i,i
CS(=O)(=O)Nc1ccc(C2=NN(S(=O)(=O)c3ccc(F)cc3)C(c3ccco3)C2)cc1 (centres undefined),50µM,i,i,i,i,i
COC(=O)c1ccc(OCCCCN2CC(C)OC(C)C2)cc1 (centres undefined),2.82µM,?,i,79.4µM,11.2µM,i
Cc1cc(/C=C2/C(=N)N3C(=NC2=O)SN=C3S(C)(=O)=O)c(C)n1-c1ccc(F)cc1,40µM,i,nt,nt,i,i
Cc1ccccc1-c1nc(C#N)c(N2CCCCC2)o1,35µM,45µM,i,22µM,?,i
O=C(Nc1ccc(Cl)cc1Cl)c1cc(S(=O)(=O)N2CCN(c3ccccc3F)CC2)ccc1F,i,i,nt,i,i,nt
CC(=O)OCC1=C(C(=O)O)N2C(=O)[C@@H](NC(=O)CSc3ccncc3)[C@H]2SC1,15.8µM!,?,i,44.7µM,17.8µM,i
Cc1c(CCC(=O)O)c(=O)oc2cc3occ(-c4ccc(F)cc4)c3cc12,i[12.7 µM],i,?,i,i,?
O=C(NCc1cccnc1)c1ccccc1NS(=O)(=O)c1ccccc1,i,i,i,i,i,i
CC1(CC(=O)N/N=C/c2cc3c(cc2Br)OCO3)OCCO1,i,i,i,nt,i,i
COc1cc(/C=N/n2c(=S)[nH]nc(C)c2=O)cc([N+](=O)[O-])c1O,i,i,i,i,?,i
